In all, about 33,000 sequences were measured (“normalized occupancy”: median about 0.075, highest 2% from about 0.095 on). The full list was thinned out, with the highest values kept by preference.

For this experiment, the target named is MaxL homodimer (Homo sapiens, UniProt P61244 1-160). As to the kind of experiment: universal protein-binding microarray (PBM); PBS-based mixture, 10 nM His-tagged protein dimer, 2% milk, 200 ng/uL BSA, 50 ng/uL salmon testes DNA, 0.02% TX-100; detection with Alexa 488 anti-His antibody;; high values mean tight binding. Particulars: protein: recombinant; tags: C-terminal His-tag (pET21a); chain copies: 2; dsDNA, one strand shown. In a few lines: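 Binding occupancy is a fluorescence intensity normalised to the intensity of the highest-ranked sequence word. Those intensities came from 8-mers on Agilent 4 x 44 K 'all 10-mer' universal arrays incubated with 10 nM His-tagged protein dimer. Bound protein was detected with 10 ng/μL fluorophore-conjugated anti-His antibody before scanning on a GenePix 4400A.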
Chain of MaxL homodimer (P61244 whole entry): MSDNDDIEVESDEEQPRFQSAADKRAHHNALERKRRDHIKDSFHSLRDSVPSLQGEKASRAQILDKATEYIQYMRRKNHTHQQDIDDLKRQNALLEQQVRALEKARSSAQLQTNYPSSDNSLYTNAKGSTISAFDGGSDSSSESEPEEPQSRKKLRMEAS
Regarding AACGCGAC, the binding signal was 0.0746 normalized occupancy.

As for GTGCATCA, the binding signal was 0.0868 normalized occupancy. Regarding CCCACGAA, the binding signal worked out at 0.0758 normalized occupancy. As to AACCATGC, the binding signal came to 0.106 normalized occupancy. For ACACGCCA, the binding signal is 0.0895 normalized occupancy. As to ACACGTGA, the binding signal came to 0.383 normalized occupancy. As for AGGTGGGC, the binding signal was found to be 0.0818 normalized occupancy.

With AATCGAAA, the binding signal turned out to be 0.0785 normalized occupancy. Regarding AACGTGTC, the binding signal came to 0.101 normalized occupancy. As to CCACGTTA, the binding signal is 0.105 normalized occupancy. Turning to ACCATGTC, the binding signal was determined as 0.0794 normalized occupancy. Consider ATCCACAT, for which the binding signal amounted to 0.0977 normalized occupancy.

As to AATCGTTA, the binding signal came out at 0.0761 normalized occupancy. In the case of CAAATGCC, the binding signal is 0.0743 normalized occupancy. On to CTGTGTGC, for which the binding signal came to 0.0783 normalized occupancy. Then ATAAATAG, with 0.0754 normalized occupancy. In the case of AAGAAGGA, the binding signal is 0.0794 normalized occupancy. ACGCCTGG: the binding signal was 0.0735 normalized occupancy.

On to ATGTGAGC, for which the binding signal came to 0.0803 normalized occupancy. Consider ACTTGGGG, for which the binding signal worked out at 0.0791 normalized occupancy. Consider AATCACGG, for which the binding signal is 0.0727 normalized occupancy. GGCCACGA: the binding signal is 0.0815 normalized occupancy. In the case of CGTGTTAA it was 0.0819 normalized occupancy; in that of CCCTAACC, 0.0758 normalized occupancy. On to AATCGTAC, for which the binding signal was determined as 0.0751 normalized occupancy. GATGACAA: the binding signal is 0.0764 normalized occupancy. Then GACGTGCA, with 0.0797 normalized occupancy; and CATGCAGA, with 0.0959 normalized occupancy.

Regarding CGCACGAG, the binding signal came out at 0.107 normalized occupancy. On to CTTAATCA, for which the binding signal stood at 0.073 normalized occupancy.

In the case of ATACGCAT, the binding signal came out at 0.0968 normalized occupancy. TCTTATCA: the binding signal is 0.0736 normalized occupancy. In the case of CATGCTAA it was 0.091 normalized occupancy; in that of CAAGCATA, 0.0775 normalized occupancy.

For AATAACAA, the binding signal is 0.0746 normalized occupancy.

For ACCCATGC, the binding signal worked out at 0.108 normalized occupancy. Then CCTATGCG, with 0.0749 normalized occupancy; and GAACTAAC, with 0.0734 normalized occupancy. For the sequence AATCACTA, the binding signal came out at 0.0729 normalized occupancy. In the case of ACATGAGG it was 0.108 normalized occupancy; in that of AGCAATTC, 0.0722 normalized occupancy; in that of CCTGTGCG, 0.0733 normalized occupancy. Consider GCACGTAC, for which the binding signal worked out at 0.0883 normalized occupancy. Take AACATGTC: the binding signal was 0.087 normalized occupancy.

Regarding ACCATATG, the binding signal worked out at 0.118 normalized occupancy. In the case of ACAGCATC it was 0.0767 normalized occupancy; in that of ACGGCGTA, 0.0728 normalized occupancy; in that of GCAACACA, 0.0795 normalized occupancy.

Regarding GATGCAAA, the binding signal stood at 0.0761 normalized occupancy.

For the sequence TACCTAGA, the binding signal was 0.073 normalized occupancy. In the case of AATGCTGC it was 0.0788 normalized occupancy; in that of TCGTGTAA, 0.0836 normalized occupancy. For the sequence TCATATGA, the binding signal was found to be 0.0914 normalized occupancy.

On to CGGTAGCA, for which the binding signal worked out at 0.0827 normalized occupancy. Then CTCCATGC, with 0.0969 normalized occupancy; and CCGTGGAG, with 0.0796 normalized occupancy; and CCACACGC, with 0.0953 normalized occupancy. With AGGTGGAG, the binding signal was found to be 0.0827 normalized occupancy. In the case of ACGTCGTC, the binding signal amounted to 0.0822 normalized occupancy. In the case of AACTAATT, the binding signal turned out to be 0.0744 normalized occupancy.

As for AGGCGTGC, the binding signal came out at 0.0963 normalized occupancy. On to CCCATACA, for which the binding signal worked out at 0.0836 normalized occupancy. With CGACCCTC, the binding signal turned out to be 0.0724 normalized occupancy. With GGTACGAC, the binding signal was determined as 0.0721 normalized occupancy. Regarding CACGGCAC, the binding signal worked out at 0.078 normalized occupancy.

Turning to CTAGCTCA, the binding signal came out at 0.0759 normalized occupancy. As for ACCAGAAC, the binding signal was 0.0763 normalized occupancy.

As to CGAGATGC, the binding signal turned out to be 0.078 normalized occupancy.

For the sequence ATGCGCAC, the binding signal worked out at 0.0828 normalized occupancy. In the case of CGCATAGC, the binding signal worked out at 0.0734 normalized occupancy.

In the case of CAATGCGG, the binding signal amounted to 0.0873 normalized occupancy. For the sequence GCCCCCCC, the binding signal amounted to 0.0757 normalized occupancy.

Take ACGTGACA: the binding signal came out at 0.108 normalized occupancy. Then GCACGTGC, with 0.834 normalized occupancy; and CACGGGGG, with 0.101 normalized occupancy; and ACATGACG, with 0.0854 normalized occupancy. Take AACATTTA: the binding signal was 0.0795 normalized occupancy. In the case of GCCATGCA, the binding signal was 0.0904 normalized occupancy. As to ACGTGTTC, the binding signal came to 0.104 normalized occupancy.

On to AATCACGA, for which the binding signal was 0.0856 normalized occupancy.

AACACGCG: the binding signal was found to be 0.12 normalized occupancy. On to AGGAAAAC, for which the binding signal was 0.075 normalized occupancy. As for GCCCCACA, the binding signal was determined as 0.0784 normalized occupancy. With CATGGTCG, the binding signal came out at 0.0925 normalized occupancy. Turning to CTGTGGCA, the binding signal stood at 0.0739 normalized occupancy.

Regarding AATATGCG, the binding signal stood at 0.0761 normalized occupancy.

Turning to AGCACGTG, the binding signal stood at 1 normalized occupancy. GTTTACCA: the binding signal was determined as 0.0757 normalized occupancy. Consider AGACGTGA, for which the binding signal is 0.0821 normalized occupancy. Take AAGTGGCT: the binding signal was found to be 0.072 normalized occupancy.

Consider CGTATGAC, for which the binding signal was found to be 0.0817 normalized occupancy. AACAAGAA: the binding signal was found to be 0.0753 normalized occupancy. Then ATGCATCG, with 0.0835 normalized occupancy; and CCGTGAAG, with 0.0739 normalized occupancy; and AACGTTGA, with 0.0764 normalized occupancy. Regarding ACGGCGTC, the binding signal was 0.0722 normalized occupancy. In the case of AGACCTTA it was 0.0772 normalized occupancy; in that of ATCACGGC, 0.0739 normalized occupancy. For the sequence AAAACGTA, the binding signal worked out at 0.0744 normalized occupancy.

GATGCGAC: the binding signal is 0.0759 normalized occupancy. Turning to ACGTAGCG, the binding signal was 0.0805 normalized occupancy.

For the sequence GTCGCGCA, the binding signal was 0.0729 normalized occupancy. Then GTCAGCAC, with 0.0806 normalized occupancy; and ACGGCACC, with 0.0742 normalized occupancy. Take CATGGCTC: the binding signal stood at 0.09 normalized occupancy.

Regarding ACAACGTA, the binding signal is 0.077 normalized occupancy. For the sequence ACGACGAG, the binding signal came to 0.0759 normalized occupancy. As to GTATTGAC, the binding signal came to 0.0759 normalized occupancy. Take CCATTCGC: the binding signal worked out at 0.0743 normalized occupancy.

With CGTATGCC, the binding signal is 0.0784 normalized occupancy. Consider AACATGTT, for which the binding signal was 0.0895 normalized occupancy. For CGACAGCA, the binding signal worked out at 0.0797 normalized occupancy.

CGCATGAC: the binding signal was found to be 0.105 normalized occupancy. In the case of CTCTCCAC it was 0.0859 normalized occupancy; in that of CATCCACA, 0.0859 normalized occupancy; in that of AATGCATC, 0.0763 normalized occupancy. Consider ACGGCATG, for which the binding signal was 0.103 normalized occupancy. Then CGCTTGTA, with 0.0739 normalized occupancy. In the case of GTAGTTGA it was 0.0738 normalized occupancy; in that of ATATGCTG, 0.0875 normalized occupancy. As to CGACCCAC, the binding signal was determined as 0.0808 normalized occupancy. As for CAAGTCGC, the binding signal stood at 0.0719 normalized occupancy.

GGGTGGTA: the binding signal came out at 0.0821 normalized occupancy.

For the sequence GGCCCACA, the binding signal was determined as 0.0789 normalized occupancy.

As for ACAACCGA, the binding signal is 0.0733 normalized occupancy. On to CTATGCTC, for which the binding signal is 0.0822 normalized occupancy. Take AACATGAG: the binding signal was determined as 0.0999 normalized occupancy. As to ACACTCTG, the binding signal turned out to be 0.0741 normalized occupancy. As for CAAGCATC, the binding signal is 0.0744 normalized occupancy. With GGCTATCA, the binding signal amounted to 0.0738 normalized occupancy. For CCCACCCC, the binding signal came out at 0.0962 normalized occupancy. In the case of GAGCATGA, the binding signal turned out to be 0.0963 normalized occupancy.

As to ACACGATA, the binding signal is 0.0824 normalized occupancy.

Turning to CTTACTAA, the binding signal was 0.0721 normalized occupancy. With CATGCGGA, the binding signal is 0.126 normalized occupancy. In the case of ATGCCCCA it was 0.0786 normalized occupancy; in that of ACCATGAC, 0.0839 normalized occupancy; in that of GATGATTA, 0.0816 normalized occupancy. In the case of AGCATTGA, the binding signal came out at 0.0777 normalized occupancy. With GGGTCTAC, the binding signal stood at 0.0725 normalized occupancy. Consider GCGTGTTA, for which the binding signal was 0.101 normalized occupancy. In the case of CAACATGA, the binding signal was determined as 0.0936 normalized occupancy. Regarding AACGTTTC, the binding signal came to 0.0739 normalized occupancy. Turning to AAATAAAA, the binding signal came to 0.079 normalized occupancy.

On to GCATGATA, for which the binding signal came out at 0.0994 normalized occupancy. With CGCACAAA, the binding signal turned out to be 0.0718 normalized occupancy.

With ACCATGAA, the binding signal worked out at 0.0755 normalized occupancy. Regarding CTCGAAAA, the binding signal worked out at 0.0738 normalized occupancy.

Consider AACGTGCC, for which the binding signal worked out at 0.096 normalized occupancy. For ATCATGCG, the binding signal came out at 0.105 normalized occupancy.

Take ATGTGACA: the binding signal was 0.0901 normalized occupancy. On to AACAAACC, for which the binding signal stood at 0.074 normalized occupancy. As for ATCTATTG, the binding signal stood at 0.078 normalized occupancy. Consider AAAGTGGA, for which the binding signal is 0.0743 normalized occupancy. Regarding CCACACGG, the binding signal was determined as 0.0835 normalized occupancy. Then ACCATGTG, with 0.225 normalized occupancy; and ACGTGGGA, with 0.0998 normalized occupancy; and ACGTGTCC, with 0.0932 normalized occupancy. Then CCACCACG, with 0.0914 normalized occupancy; and CATCTCAA, with 0.0793 normalized occupancy. Take ACAATGAA: the binding signal worked out at 0.0787 normalized occupancy. AAGGCATG: the binding signal came to 0.0988 normalized occupancy. Take GTATGCGA: the binding signal came to 0.0727 normalized occupancy.

As for AAGCATGA, the binding signal worked out at 0.101 normalized occupancy. As to CCCATGGG, the binding signal was 0.0962 normalized occupancy. Take GTTTCTTA: the binding signal was 0.0733 normalized occupancy. For GAACGTGC, the binding signal amounted to 0.0931 normalized occupancy. For CAAGCGAA, the binding signal stood at 0.0755 normalized occupancy. Take CCTACAGC: the binding signal stood at 0.0762 normalized occupancy. Turning to CGTGCTGC, the binding signal was found to be 0.09 normalized occupancy. CTATGCGC: the binding signal was determined as 0.075 normalized occupancy. Consider ATGCATGG, for which the binding signal amounted to 0.0969 normalized occupancy.

In the case of CAACCGTC, the binding signal stood at 0.075 normalized occupancy. Then AAAGCATC, with 0.0796 normalized occupancy; and CATGCAGG, with 0.097 normalized occupancy.

The record behind these values is publication PMC4242493, “Sequence specificity incompletely defines the genome-wide occupancy of Myc”.
